In PubChem BioAssay AID1347145 (National Center for Advancing Translational Sciences (NCATS), 2019):
Inconclusive results are not listed. Calls of active or inactive are those of the source. Calls follow the shape of the dose curve; as a rule, active = well fitted inhibition curve with a large enough effect; inconclusive = small, poorly fitted or top-dose-only effect; inactive = no such curve, though single readings can be large or run the other way.

These compounds were tested against N-terminal Xaa-Pro-Lys N-methyltransferase 1 (Homo sapiens) (UniProt Q9BV86) (assay: qHTS Assay for Inhibitors of N-terminal methyltransferase 1 (NTMT1): MTaseGlo Assay Confirmatory Screen, Round 1). Conditions: Recombinant NTMT1, MTase-Glo SAH luminescence; series mostly up to 57.1 µM.
From the text: Assay Submitter (PI): Rong Huang Ph.D, Purdue University, West Lafayette, IN 47907 The N-terminal methytransferase 1 is the first methyltransferase that methylates protein alpha-N-amines and plays an important role in regulating cell mitosis, chromatin interactions and DNA repair. It is observed to be over-expressed in various cancer patient tissues like malignant melanoma and colorectal cancer tissues. Knockdown of NTMT1 in cancer cells causes cell mitotic defects and enhances sensitivity to DNA damaging chemotherapeutics. […] These critical cellular processes in which NTMT1 is implicated, coupled with emerging links to cellular dysfunction, strengthen the inference that NTMT1 is a compelling novel anticancer target. Progress have been made in understanding the molecular properties of NTMT1 and the biological consequences of protein alpha-N-terminal methylation, but there are no specific small molecule probes available for NTMT1 to fully characterize its MTase activity. To address this unmet need, a panel of assay is created and established to enable quantitative high-throughput screening (qHTS) for novel, potent, and selective small molecule NTMT1 inhibitors. Two orthogonal qHTS that use different reagents (ThioGlo vs. MTaseGlo) are developed for primary robotic screening against the NCATS chemical library of more than 400,000 small molecules. Identified inhibitors are reacquired, validated, and further characterized. MTaseGlo Assay is a luminescence screen that measure the activity of methyltransferases based on the reaction product S-adenosyl homocysteine (SAH). The substrate SAM is converted to SAH upon enzyme activation. MTase-Glo reagent and detection solution convert SAH to ATP and measure the light from the luciferase reaction. […] Early Translation Branch (ETB) National Center for Advancing Translational Sciences (NCATS) National Institute of Health (NIH)
Materials: NTMT1 enzyme, substrate SPKRIA, control peptide RCC1-6 is provided by the Huang laboratory. MTaseGlo Assay: In brief, 3 µL of enzyme mixture (final concentrations of 125 nM and 100 µM for NTMT1 and SAM, respectively) into all wells of a 1,536-well solid-bottom white plate (Greiner Bio One, Monroe, NC). 23 nL of DMSO or Ac-RCC1-10 (final concentration range 234 nM to 143 microM) was transferred via Wako Pin-tool (Wako Automation, Richmond, VA) and incubated (RT) for ~15 minutes. Next, 1 µL of substrate (final concentration 1 µM) or buffer was dispensed, and the reaction proceeded for 30 minutes (RT, protected from light) followed by a 1 microL addition of [5X] MTase-Glo Reagent(R). Samples were incubated (RT, protected from light) for 30 minutes to allow for SAH to be converted to ADP, followed by a 5 microL addition of [1X] MTase-Glo Detection Solution(R) to allow for ADP to be converted to ATP, which was then detected with a luciferase reaction. Samples were centrifuged for 15 seconds at 1,000 RPM's, followed by a RT incubation for 30 minutes. Plates were then read using Luminescence optics on a ViewLux detector. Data were normalized to no-enzyme (0% activity) and no-inhibitor (DMSO; 100%) controls, and the resulting percent inhibition data were fitted to a 4-parameter Hill equation using Graphpad Prism.

Chain of N-terminal Xaa-Pro-Lys N-methyltransferase 1 (Homo sapiens) (Q9BV86 whole entry, looked up): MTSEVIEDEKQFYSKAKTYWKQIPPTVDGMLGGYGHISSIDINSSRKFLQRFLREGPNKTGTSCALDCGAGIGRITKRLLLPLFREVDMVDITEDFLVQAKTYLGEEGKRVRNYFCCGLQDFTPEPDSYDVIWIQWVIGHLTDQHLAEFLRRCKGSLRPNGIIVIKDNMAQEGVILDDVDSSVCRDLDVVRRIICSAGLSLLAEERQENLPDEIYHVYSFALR

SMILES | outcome
Nc1ncnc2c1ncn2[C@@H]1O[C@@H]2CO[P@](=O)(S)O[C@H]2[C@H]1O | inactive
Nc1ncnc2c1ncn2[C@@H]1O[C@H](COP(=O)(O)OP(=O)(O)OP(=O)(O)O)[C@H]2OC3(O[C@H]21)C([N+](=O)[O-])=CC(=[N+]([O-])[O-])C=C3[N+](=O)[O-] (stereo partly drawn) | inactive
Nc1ncnc2c1nc(Sc1ccc(Cl)cc1)n2[C@@H]1O[C@@H]2COP(O)(=S)O[C@H]2[C@H]1O (stereo partly drawn) | inactive
CCN(CC)c1ncnc2c1ncn2[C@@H]1O[C@H](COP(=O)(O)OP(=O)(O)C(Br)(Br)P(=O)(O)O)[C@@H](O)[C@H]1O | inactive
Nc1ncnc2c1ncn2[C@@H]1O[C@H](COP(=O)(O)CP(=O)(O)O)[C@@H](O)[C@H]1O | inactive
COc1cc2nc(N3CCCN(C)CC3)nc(N(C)C3CCN(C)CC3)c2cc1OC | inactive
Nc1ncnc2c1ncn2[C@@H]1O[C@@H]2COP(O)(=S)O[C@H]2[C@H]1O (stereo partly drawn) | inactive
CCNC(=O)[C@H]1O[C@@H](n2cnc3c(N)ncnc32)[C@H](O)C1O (stereo partly drawn) | inactive
